According to article PMC4336329 (PLoS ONE, 2015):
In all, about 310,000 compounds went through this assay and about 14,000 (4.5%) showed an effect of 50% or more. Effects have a minus sign here. This excerpt belongs to a sample that is enriched for strong results.

Biological target: human ether-à-go-go-related gene (hERG) potassium channel (human, UniProt Q12809)
Assay: primary screen, population patch clamp on CHO cells stably expressing hERG; higher = less effect of the substance
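Also: peak tail current of the secondary pulse compared with the same well before compound.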

Chain of human ether-à-go-go-related gene (hERG) potassium channel (Q12809 whole entry, looked up): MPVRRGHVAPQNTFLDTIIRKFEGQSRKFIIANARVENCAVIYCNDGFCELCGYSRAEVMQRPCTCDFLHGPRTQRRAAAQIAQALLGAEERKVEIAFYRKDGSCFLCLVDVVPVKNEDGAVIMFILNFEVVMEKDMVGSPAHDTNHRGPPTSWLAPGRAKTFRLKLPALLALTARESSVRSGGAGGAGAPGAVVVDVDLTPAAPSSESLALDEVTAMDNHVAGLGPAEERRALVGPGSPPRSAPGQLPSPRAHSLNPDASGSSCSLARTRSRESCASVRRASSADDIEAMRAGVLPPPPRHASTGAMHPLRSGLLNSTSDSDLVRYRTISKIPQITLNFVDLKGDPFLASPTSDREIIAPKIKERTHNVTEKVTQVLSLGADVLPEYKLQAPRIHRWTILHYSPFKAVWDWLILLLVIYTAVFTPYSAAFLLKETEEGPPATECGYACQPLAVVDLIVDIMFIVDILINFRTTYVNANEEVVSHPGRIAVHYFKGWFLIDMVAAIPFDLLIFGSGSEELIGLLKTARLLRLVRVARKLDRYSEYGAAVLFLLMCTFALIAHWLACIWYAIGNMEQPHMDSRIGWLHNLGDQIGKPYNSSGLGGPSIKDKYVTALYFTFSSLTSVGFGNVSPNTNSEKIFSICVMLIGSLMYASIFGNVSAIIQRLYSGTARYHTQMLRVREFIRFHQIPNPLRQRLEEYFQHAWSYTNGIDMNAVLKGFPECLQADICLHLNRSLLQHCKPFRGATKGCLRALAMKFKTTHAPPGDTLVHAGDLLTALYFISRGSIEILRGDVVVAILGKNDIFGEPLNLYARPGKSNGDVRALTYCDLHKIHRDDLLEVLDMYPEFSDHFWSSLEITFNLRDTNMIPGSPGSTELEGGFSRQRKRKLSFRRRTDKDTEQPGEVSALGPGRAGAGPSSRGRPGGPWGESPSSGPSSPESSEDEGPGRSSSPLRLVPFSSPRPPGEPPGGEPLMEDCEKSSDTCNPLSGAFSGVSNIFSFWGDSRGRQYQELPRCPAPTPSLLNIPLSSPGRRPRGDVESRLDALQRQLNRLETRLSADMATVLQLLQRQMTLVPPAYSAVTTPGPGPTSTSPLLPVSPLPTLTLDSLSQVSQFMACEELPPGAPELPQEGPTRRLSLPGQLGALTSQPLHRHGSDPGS

Compound | hERG current change (%, negative = inhibition) at 10uM [%]
FC(F)(F)c1cccc(N2Cc3ccccc3C2)c1 | 6.28
O=C(CCCSc1nc2ccccc2[nH]1)NCc1ccccc1Cl | -19.3
CCCn1c2ccccc2c2nnc(SCCN3CCOCC3)nc21 | -9.15
CCOc1cccc(CN2CCCC(N3CCc4ccccc4C3)C2)c1O (stereo not drawn) | -52.9
C/C=C(\C)C(=O)NCCN1C2=NC[C@H](Cc3ccc(O)cc3)N2C[C@@H]1Cc1ccc(OC)cc1 | -2.89
CC(C)CNC(=O)c1ccccc1SCC(=O)NC12CC3CC(CC(C3)C1)C2 | -5.62
CCn1c(SCCC(=O)O)nnc1-c1cccnc1 | 4.65
COc1cc(CN2CCCC(C(=O)c3ccc(C(C)(C)C)cc3)C2)cc(OC)c1O (stereo not drawn) | -47.3
Cc1cccc(OCCCOc2cccc3cccnc23)c1C | 10.4
S=C(NCC(c1ccco1)N1CCCC1)Nc1ccccc1 (stereo not drawn) | -28.9
Cc1nn2c(NCCOCCO)c3c(nc2c1-c1ccccc1)CCCC3 | -74.2
CCSC(=S)c1c(C)[nH]n(-c2ccccc2)c1=O | 12.9
CCN(CC)Cc1c(C(=O)N/N=C/c2ccco2)nnn1-c1nonc1N | -14.3
CN(C)c1cc[n+](CC(=O)c2ccc(-c3ccccc3)cc2)cc1.[Cl-] | -2.97
CN(C)S(=O)(=O)c1cccc(C(=O)NCC(=O)NC2CCN(Cc3ccccc3)CC2)c1 | 3.32
Cc1[nH]n(-c2ccccc2)c(=O)c1-c1ccc(Cl)cc1 | 9.3
CCOc1ccc2oc(=O)cc(CN3CCN(C(=O)c4ccco4)CC3)c2c1 | -69.4
Cc1cc(Cl)ccc1OCc1n[nH]c(=S)n1C1CCCCC1 | 21.1
Fc1ccccc1CCNCc1ccccc1 | 5.42
O=C(/C=C/c1ccco1)N1CCC(Cc2ccccc2)CC1 | 4.42
O=C(N/N=C/c1ccc([N+](=O)[O-])cc1)C(=O)N1CCCC1 | 13.5
CNCc1cc2ccc(C)cc2[nH]c1=O | -33.1
CC(C)(C)NC(=O)CSC(=Nc1ccccc1F)NC#N | -0.709
CC1(C)CC(NC(=O)c2ccc(Cl)cc2Cl)CC(C)(C)N1 | 2.81

Compound | hERG current change (%, negative = inhibition) at 10uM [%]
CCCCn1c(O)c(C(CC)=NCCN2CCOCC2)c(=O)[nH]c1=O | -15.3
Clc1ccc(Cn2ncc3c(NCc4cccnc4)ncnc32)cc1 | -51.2
Nc1ncncc1-c1ccc2ccccc2c1 | -7.48
COCc1c(C(=O)N/N=C(\C)c2ccncc2)nnn1-c1nonc1N | 7.11
Cc1ccccc1NC(=O)Cc1nc(COC(=O)c2cccc(O)c2)cs1 | -17.7
Fc1ccc(N2CN(Cc3cccnc3)CNC2=S)cc1 | 10.7
O=C(CSc1nc(-c2ccco2)cc(C(F)(F)F)n1)N1CCN(Cc2ccccc2)CC1 | -58.8
CCCN1CCC(N(C)CCc2ccc(OC)c(OC)c2)CC1 | -11.4
Cc1cc(-n2c(C)cc(C(=O)CSc3nncn3C(C)C)c2C)no1 | 9.21
COc1ccc2c(c1OC)C(=O)OC2c1c(O)nc(SC)n(-c2ccccc2)c1=O (stereo not drawn) | -2.74
Cc1cc(C)cc(N2CCCC2=O)c1 | 16.3
C=CCc1ccc(OCCCNCc2ccccc2)c(OC)c1.O=C(O)C(=O)O | -57.4
OCc1nc2ccccc2n1CC(O)COc1ccccc1 (stereo not drawn) | 6.25
CCC1(CC)NC(=O)N(CC(=O)OCC(=O)c2ccccc2OC)C1=O | 0.647
CC(C(=O)Nc1ccc(Cl)cc1Cl)N1CC=C(c2ccccc2)CC1 (stereo not drawn) | -28.1
Cc1nnc(SCC(=O)Nc2ncc(Cl)cc2Cl)n1Cc1ccccc1 | -15.6
COc1ccc(C(=O)Nc2c3c(nn2-c2ccc([N+](=O)[O-])cc2)CS(=O)(=O)C3)cc1 | -9.85
Cc1ccccc1-c1cc(C(=O)NCc2ccco2)n(CC2CC(c3cccnc3)=NO2)n1 (stereo not drawn) | -15.6
COC(=O)c1ccc([C@H]2C=C(C(=O)O)O[C@@H](OCc3ccc(CO)cc3)C2)cc1 | 13.6
O=C(O)/C=C/c1ccc2c(c1)OCCO2 | -25
CC(C)n1c(N2CCN(CC(=O)NCc3cccs3)CC2)nc2ccccc21 | -60.8
Cc1ccc(S(=O)(=O)N(Cc2cc3ccccc3[nH]c2=O)CC2CCCO2)cc1 (stereo not drawn) | 10.5
Cc1cc(C)c(N(C(=O)c2csnn2)C(C(=O)NC(C)(C)C)c2ccncc2)c(C)c1 (stereo not drawn) | 9.01
O=C(NC1CCCc2ccccc21)C1CCN(c2c3c(nc4ncnn24)CCC3)CC1 (stereo not drawn) | -31.3

Compound | hERG current change (%, negative = inhibition) at 10uM [%]
CC(=O)Nc1ccc2c(c1)CCc1ccccc1-2 | 15.1
CCC1c2ccc(C)n2CCN1C(=O)Nc1ccccc1OC (stereo not drawn) | 9.92
Cl.OC(CN1C2=NCCN2c2ccccc21)c1ccc2c(c1)OCO2 (stereo not drawn) | -63.6
O=S(=O)(c1ccc(Br)c2ccccc12)N1CCOCC1 | -11.8
CCc1ccc(NC(=S)NC2CC3CCCC(C2)N3Cc2ccccc2)cc1 (stereo not drawn) | -70.9
CCc1ccc(NC(=O)N(CCCN2CCOCC2)Cc2cccs2)cc1 | -52.8
COc1ccc(-n2nc(C(=O)NCC(=O)NCCCN3CCC(C)CC3)c3ccccc3c2=O)cc1Cl | -74.2
COc1ccccc1P(=O)(c1ccccc1)c1ccccc1 | 15.1
CCC(C)NC(=O)CSc1ccc(S(=O)(=O)N2CCN(Cc3ccccc3)CC2)cn1 (stereo not drawn) | -16.6
COc1ccccc1C(=O)N/C(=C\c1ccccc1)C(=O)NCc1ccco1 | -38.1
Cc1onc(-c2c(F)cccc2Cl)c1C(=O)Nc1c(C)n(C)n(-c2ccccc2)c1=O | 0.00478
COc1ccc(-c2[nH]ncc2CN2CCC(OCc3cccnc3)CC2)c(F)c1 | -37.1
Cc1ccc2c(c1)N(C(=O)CCC(=O)NCCCN1CC(C)CC(C)C1)CCO2 (stereo not drawn) | -56.2
O=C1CC(c2cccc(Cl)c2)CC(O)=C1C=NC1CCCC1 (stereo not drawn) | -59.8
CCN(CC)Cc1ccccc1Sc1ccccc1.O=C(O)/C=C\C(=O)O | -53.3
Cc1nc2nc[nH]n2c(=O)c1CCC(C)C | 4.34
N=c1c(C(=O)NCC2CCCO2)cc2c(=O)n3ccccc3nc2n1Cc1ccc(F)cc1 (stereo not drawn) | -80
Cn1c(C(=O)OCC(=O)NCc2cccs2)cc2sccc21 | 3.37
c1ccc(CN2CCN(c3nc(-c4ccccn4)nc4ccccc34)CC2)cc1 | 5.45
CCOC(=O)C1CCN(C(=O)CCn2c(=O)c3cccn3c3cccnc32)CC1 | -33.2
O=C(Nc1ccccc1F)c1ccc(CN2CCc3ccccc3C2)cc1 | 13.7
CC(Sc1nc(N)cc(=O)[nH]1)C(=O)NC1CCCCC1 (stereo not drawn) | -4
CCN(CC(=O)NCc1cccs1)C(=O)CCOc1ccccc1C | -19.8
CCOC(=O)C1(CCCc2ccccc2)CCN(C(=O)COC)CC1 | -25.9

Compound | hERG current change (%, negative = inhibition) at 10uM [%]
CCN(Cc1ccccc1)C(=O)C1CCN(Cc2ccc(SC)cc2)CC1.O=C(O)C(=O)O | -71.8
C[C@@H]1CC=C[C@H]2[C@H]1C(=O)N(Cc1ccccc1)[C@H]2c1ccc(-c2ccc(F)cc2)cc1F | -0.198
O=C(N/N=C/c1cccc(Br)c1)c1ccc(Cn2cc(Br)cn2)o1 | -40.9
Cc1onc(-c2ccccc2Cl)c1-c1nc(-c2ccncc2)no1 | -10.9
CCOc1ccc(NC(=O)CN(C)C(=O)Cc2ccsc2)cc1OCC | -11.2
CON(C)S(=O)(=O)c1cccc(C(=O)NC2CCSc3ccccc32)c1 (stereo not drawn) | -9.64
N#Cc1ccc(Cn2cc(C=O)c3ccccc32)cc1 | -80.8
CC1CCN(c2ccc3nnc(CCC(=O)N4CCCCC4)n3n2)CC1 | -3.14
CCC/C(=N\NC(=O)Cc1csc(N2CCOCC2)n1)c1ccccc1 | -13.5
Cn1c(=O)cc(SCC(=O)NCC2CCCO2)c2ccc(Cl)cc21 (stereo not drawn) | -7.37
COc1ccccc1/C=N/NC(=O)CC(=O)NCCc1ccccc1 | 12.1
COc1ccc(C2c3ccc(O)cc3Oc3ncn(CCCO)c(=N)c32)cc1OC (stereo not drawn) | -6.28
CC(=O)N1CCN(C(=O)c2ccc3c(c2)OCCO3)CC1 | 10.9
O=C(C1CCN(C2CCN(C/C=C/c3ccccc3)CC2)CC1)N1CCOCC1 | -53.4
CC(=O)C(C)n1c(CN(C)Cc2ccccc2)nc2c1c(=O)n(C)c(=O)n2C (stereo not drawn) | -5.4
O=C(c1ccco1)N1CCN(Cc2nnc(-c3ccccc3)o2)CC1 | -55.5
C/C(=N\Nc1ccccn1)c1ccc(C(C)C)cc1 | 23.7
CSc1ccc(CNC2CC2)cc1.Cl | -7.3
COc1ccc(OC)c(Nc2nc(-c3ccccc3O)nc3ccccc23)c1 | 18.7
Cc1cc(C)n(C(=O)CNC(=O)C(c2ccccc2)c2ccccc2)n1 | -3
CC1CCCCN1CC(=O)Nc1ccc2c(c1)OCO2.O=C(O)C(=O)O (stereo not drawn) | -20.1
CCCCn1c(C)csc1=Nc1cccnc1 | -2.02
O=C(c1cc2c(s1)CCC2)N1C(=O)c2ccccc2S1(=O)=O | 12.9
CC1CCCCN1S(=O)(=O)c1ccc(-n2cnnn2)cc1 (stereo not drawn) | -50.1
